Bioassay records from PubChem.
BoNT-A LC inh2 – BoNT/A light chain protease inhibitors, primary screen, biochemical, flow cytometry, MLPCN library; AID 588499, 2011; multiplex microsphere protease substrate cleavage; 360,000 tested, 0.17% active; inhibition, % at 10 µM
Bead autofluor – compound fluorescence in toxin protease inhibitor counterscreen; AID 624483; compound autofluorescence counterscreen, microsphere flow cytometry; stronger effect = higher value; 360,000 tested, 3.1% active; fluorescence intensity (concentration not given with the values); in the data active means fluorescence intensity above about 16000; inconclusive means no clear call, values can overlap the other calls
Anthrax LF prot – Bacillus anthracis LF protease inhibitors, primary screen, biochemical, multiplex microsphere, MLPCN library | 360,000 tested, 0.12% active | multiplex microsphere protease cleavage assay | AID 588501, 2011 | Lethal factor (Bacillus anthracis), P15917 | inhibition, % at 10 µM
BoNT-F LC inh – BoNT/F light chain protease inhibitors, primary screen, biochemical, flow cytometry, MLPCN library; Botulinum neurotoxin type F light chain protease (Clostridium botulinum); Multiplex microsphere protease cleavage assay; inhibition, % at 10 µM; 360,000 tested, 0.22% active; in the data active means inhibition above about 35%, passing the limit was not always enough; inconclusive means no clear call, values can overlap the other calls
Each line names hits and unclear results; the compound was inactive in the other large screens. An excerpt weighted towards active compounds, which were near 3.5% of everything screened. Unless noted, no stated cut-off is given here; in the data, active means inhibition above about 30%; inconclusive means no clear call, values can overlap the other calls; inactive means below that.

O=C(c1ccc2c(c1)OCCCO2)c1cccs1	BoNT-A LC inh2 inconclusive, Bead autofluor 22559
CCC(CC)NC(=O)COC(=O)c1ccc(NS(=O)(=O)c2ccc3c(c2)OCCO3)cc1	BoNT-A LC inh2 inconclusive, Bead autofluor 23057
Oc1cc2ccccc2cc1-c1n[nH]c(=S)n1Cc1ccco1	none
COc1cc2nc(N3CCNCC3)nc(N)c2cc1OC	Bead autofluor 17344
Cn1cc(C(=O)N2CCC3(CC2)OCCO3)c2c3ccccc3n(C)c2c1=O	Bead autofluor 23087
COc1cccc(-n2nnc3c(=O)n(Cc4cccc(C)c4)cnc32)c1	none
CCn1c(SCC(=O)Nc2cc(C)on2)nc2sc3c(c2c1=O)CCCC3	none
COCCCn1c(SCCc2ccccc2)nc2cc(OC)c(OC)cc2c1=N	none
CCCCn1c(SCC(=O)Nc2nnc(C)s2)nc2c1c(=O)n(C)c(=O)n2C	BoNT-A LC inh2 inconclusive, Bead autofluor 22970
N#Cc1c(-n2ccnc2)cccc1-n1ccnc1	Bead autofluor 21837
O=C(NC1CCCCC1)N1CCN(C2CCCCC2)CC1	Bead autofluor 23605
O=C(c1ccc(Cl)cc1)C1CCN(C(=S)Nc2ccccc2)CC1	BoNT-F LC inh inconclusive
O=C(O)CN1C(=O)C2(OCCCO2)c2ccccc21	Bead autofluor 23379
CC(C)(C)OC(=O)N1CCCC(C(=O)Nc2cccc(C(=O)NCCCCc3ccccc3)c2)C1 (configuration not stated)	none
CC(=O)c1cccc(NC(=O)C(C)OC(=O)/C=C/c2cccs2)c1 (configuration not stated)	none
CC(C)[C@H](NC(=O)c1cccc(S(=O)(=O)N2CCOCC2)c1)C(=O)OCC(=O)Nc1cccc(Br)c1	none
COc1ccc(S(=O)(=O)NCc2ccccc2)cc1	Bead autofluor 21265
CCN(CC)C(=O)CSc1nc2c(sc(=S)n2CC)c(=O)n1-c1ccccc1	BoNT-A LC inh2 inconclusive, Bead autofluor 22153
Cc1ccnc(SCC(=O)N2CCN(c3cccc(Cl)c3)CC2)n1	none
Cc1ccc(NC2CCCN(C(=O)CCN3CCCCO3)C2)cc1C (configuration not stated)	none
Cn1c(SCc2nc3ccccc3[nH]2)nnc1-c1cccnc1	BoNT-A LC inh2 inconclusive, Bead autofluor 20145
COc1ccc(OCC(=O)NNC(=O)Cn2c(=O)cnc3ccccc32)cc1	Bead autofluor inconclusive
Cc1ccc(C23CC4CC(CC(NC(=O)NC(C)(C)CO)(C4)C2)C3)cc1	Bead autofluor 22797
Cn1c(=O)[nH]c2cc3ccccc3cc21	BoNT-A LC inh2 inconclusive, Bead autofluor 19393
CCCc1nnc(NC(=O)c2cccc(OC)c2)s1	BoNT-A LC inh2 inconclusive, Bead autofluor 21067
CC(C)(C)c1ccc(S(=O)(=O)N2CC(=O)Nc3ccccc32)cc1	Bead autofluor 23729
Cc1ccccc1-c1nn2c(-c3ccccc3)nnc2s1	none
O=C(O)CCN1C(=O)/C(=C2\C(=O)N(Cc3ccc(F)cc3)c3ccccc32)SC1=S	none
NC(=O)c1sc2nc(-c3ccccc3)ccc2c1N	none
COc1cccc(C(c2c(O)nc(SC)n(C)c2=O)c2c(O)nc(SC)n(C)c2=O)c1	Bead autofluor 21226
c1ccc(OCc2nc3ccccc3[nH]2)cc1	Bead autofluor 22117
COc1ccc(N2CCN(C(=O)c3ccc(-n4nc(C)cc4C)cc3)CC2)cc1	Bead autofluor 25032
O=C(OCC(=O)N1CCCC1)c1c(Cl)ccc(Cl)c1Cl	none
CC(=O)NCCn1c(SCC(=O)NCc2ccco2)nc2ccccc2c1=O	Bead autofluor 17328
Nc1ccc(S(=O)(=O)N2CCOCCOCCOCCOCCOCC2)cc1	none
Cn1c(SC/C=C/c2ccccc2)nnc1-c1cccs1	Bead autofluor inconclusive
CCOc1ccc(C2c3cc(OC)c(OC)cc3CC(=O)N2c2ccccc2)cc1 (configuration not stated)	Bead autofluor 20080
CCC(CO)NCc1ccc2c(c1)n(C)c(=O)n2C (configuration not stated)	Bead autofluor 16488
CCN1CCN(CC(O)COCc2ccccc2)CC1 (configuration not stated)	none
CC1CC(C)(C)NC(=S)N1CC(=O)NCc1ccccc1Cl (configuration not stated)	none
Cn1c(=O)c(C(=O)c2ccccc2)nc2ccccc21	none
COc1cc(-c2nnc3sc(-c4ccco4)nn23)cc(OC)c1OC	BoNT-A LC inh2 inconclusive, Bead autofluor 23532
CC(=O)N1c2ccc(S(=O)(=O)N3CCC(C(=O)Nc4cccc(C(F)(F)F)c4)CC3)cc2CC1C (configuration not stated)	none
CCn1nc([N+](=O)[O-])c(C(C#N)c2nc3cc(C(F)(F)F)ccc3s2)c(Cl)c1=O (configuration not stated)	Bead autofluor 22515
O=C(CSc1nnc(Cc2ccccc2)n1Cc1ccco1)NC12CC3CC(CC(C3)C1)C2	BoNT-A LC inh2 inconclusive, Bead autofluor 23614
Cc1cc2c(ncn2Cc2ccccc2)c([N+](=O)[O-])c1C	Bead autofluor 22108
CCOC(=O)c1c(-c2cc(OC)c(OC)c(OC)c2)csc1NC(=O)c1ccccc1	none
CCOC(=O)C1=C(O)/C(=C/c2ccccn2)SC1=Nc1ccc(Cl)cc1	none
COC(=O)c1ccc(CSc2nc(N)cc(N)n2)cc1	Bead autofluor 23371
CN1CCN(c2c([N+](=O)[O-])cnc3ccccc23)CC1	BoNT-F LC inh inconclusive
COc1ccc(CNCC(O)(c2ccc(F)cc2)c2ccc(F)cc2)cc1OC	none
CC1CCCCN1C(=O)CCNC(=O)Cn1cnc2ccccc2c1=O (configuration not stated)	none
CCOC(=O)c1c(-c2cccs2)csc1NC(=O)c1ccncc1	none
CC(C)n1nc(C(=O)Nc2nnc(SCc3c(Cl)cccc3Cl)s2)c2ccccc2c1=O	Bead autofluor 19535
CCCCS/C(=C(/C#N)C(N)=O)c1cc2c([nH]1)CCCC2	BoNT-A LC inh2 inconclusive, Bead autofluor 22456
CC(c1ccccc1)N1CCn2c(nc3cc(NC(=O)NC4CCCCC4)ccc32)C1 (configuration not stated)	Bead autofluor 19391
O=C(O)c1ccc(OS(=O)(=O)c2ccc(Cl)s2)c(Cl)c1	none
CN(C(=O)COC(=O)CSc1ccccc1)c1c(N)n(Cc2ccccc2)c(=O)[nH]c1=O	none
CCOc1ccc(NC(=O)NCCN2C(C)CCCC2C)cc1 (configuration not stated)	Bead autofluor 17584
O=C(CNC(=O)C1CC(=O)N(c2cccc3ccccc23)C1)Nc1ccccc1Br (configuration not stated)	none
Cc1onc(-c2ccccc2Cl)c1C(=O)NCC(=O)O	none
CC(CC(=O)NCc1ccccc1)C1CCCO1 (configuration not stated)	Bead autofluor 19114
COc1ccc(OC)c(N(CC(=O)N2CCCCC2)S(=O)(=O)c2ccc(OC)c(OC)c2)c1	none
CCOC(=O)C1CCCN(CCC(=O)Nc2c(C(=O)OC)[nH]c3cc(OC)ccc23)C1 (configuration not stated)	BoNT-A LC inh2 inconclusive, Bead autofluor 19014
Cc1ccc(C(=O)Nc2ccc(Cl)cc2C(=O)c2ccccc2)cc1	Bead autofluor 23597
CCOC(=O)/C=C1\SCC(=O)N1CC(=O)c1ccc[nH]1	Bead autofluor 21362
CCCSc1cc(=O)n(-c2ccccc2)nc1C(=O)O	none
Cc1ccc(NC(=O)C(C)N2C(=O)C3CC=C(Cl)CC3C2=O)cc1 (configuration not stated)	none
